# Results filed as inconclusive are left out. Entries that show only a call come without a potency. The source made the active and inactive calls. Unless noted, calls follow the shape of the dose curve; as a rule, active = well fitted curve in the direction sought with a large enough effect in the repeat runs; inconclusive = weak or mixed curves; inactive = no such curve, though single readings can be large; an effect the other way counts as inactive or inconclusive.
# Columns and labels:
# [1] = qHTS assay to identify small molecule antagonists of the glucocorticoid receptor (GR) signaling pathway - cell viability counter screen (AID 720693); also: nearly all actives have a fitted effect of over 55% in size
# [2] = qHTS assay to identify small molecule antagonists of the androgen receptor (AR) signaling pathway - cell viability counter screen (AID 743033; also: nearly all actives have a fitted effect of over 45% in size; also: potency is read from the fitted curve at half-maximal effect)
# [3] = qHTS assay to identify small molecule antagonists of the androgen receptor (AR) signaling pathway using the MDA cell line - cell viability counter screen (AID 743041; also: nearly all actives have a fitted effect of over 45% in size; also: potency is read from the fitted curve at half-maximal effect)
# Procedure, shortened: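 Viability counter screen run alongside the AR antagonist reporter: cells seeded 5 h before compound, R1881 added, 16 h incubation at 37C without CO2, fluorescent CellTiter-Fluor signal quantified.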
# [4] = qHTS assay for identifying genotoxic compounds that show differential cytotoxicity against isogenic chicken DT40 cell lines with known DNA damage response pathways - Rad54/Ku70 mutant cell line (AID 743015); also: nearly all actives have a fitted effect of over 60% in size; also: potency is read from the fitted curve at half-maximal effect
# [5] = qHTS assay for identifying genotoxic compounds that show differential cytotoxicity against isogenic chicken DT40 cell lines with known DNA damage response pathways - wild type cell line (AID 743012); also: nearly all actives have a fitted effect of over 60% in size; also: potency is read from the fitted curve at half-maximal effect
# Procedure, shortened: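 Quantitative HTS on parental DT40 cells: 40 h compound treatment at 37 C/5% CO2, with viability then determined by CellTiter-Glo luminescence. Values serve as the DNA repair-proficient reference for differential cytotoxicity.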
# [6] = qHTS assay for identifying genotoxic compounds that show differential cytotoxicity against isogenic chicken DT40 cell lines with known DNA damage response pathways - Rev3 mutant cell line (AID 743014); also: nearly all actives have a fitted effect of over 55% in size; also: potency is read from the fitted curve at half-maximal effect
# [7] = biological target: Androgen receptor (Homo sapiens) (UniProt P10275); assay: qHTS assay to identify small molecule antagonists of the androgen receptor (AR) signaling pathway (AID 743035; active = well fitted inhibition curve with a large enough effect in the signal ratio in the repeat runs, not every such curve was filed as active; the % refers to the signal ratio; also: potency is read from the fitted curve at half-maximal effect)
# Androgen receptor (Homo sapiens), sequence (P10275 whole entry, looked up): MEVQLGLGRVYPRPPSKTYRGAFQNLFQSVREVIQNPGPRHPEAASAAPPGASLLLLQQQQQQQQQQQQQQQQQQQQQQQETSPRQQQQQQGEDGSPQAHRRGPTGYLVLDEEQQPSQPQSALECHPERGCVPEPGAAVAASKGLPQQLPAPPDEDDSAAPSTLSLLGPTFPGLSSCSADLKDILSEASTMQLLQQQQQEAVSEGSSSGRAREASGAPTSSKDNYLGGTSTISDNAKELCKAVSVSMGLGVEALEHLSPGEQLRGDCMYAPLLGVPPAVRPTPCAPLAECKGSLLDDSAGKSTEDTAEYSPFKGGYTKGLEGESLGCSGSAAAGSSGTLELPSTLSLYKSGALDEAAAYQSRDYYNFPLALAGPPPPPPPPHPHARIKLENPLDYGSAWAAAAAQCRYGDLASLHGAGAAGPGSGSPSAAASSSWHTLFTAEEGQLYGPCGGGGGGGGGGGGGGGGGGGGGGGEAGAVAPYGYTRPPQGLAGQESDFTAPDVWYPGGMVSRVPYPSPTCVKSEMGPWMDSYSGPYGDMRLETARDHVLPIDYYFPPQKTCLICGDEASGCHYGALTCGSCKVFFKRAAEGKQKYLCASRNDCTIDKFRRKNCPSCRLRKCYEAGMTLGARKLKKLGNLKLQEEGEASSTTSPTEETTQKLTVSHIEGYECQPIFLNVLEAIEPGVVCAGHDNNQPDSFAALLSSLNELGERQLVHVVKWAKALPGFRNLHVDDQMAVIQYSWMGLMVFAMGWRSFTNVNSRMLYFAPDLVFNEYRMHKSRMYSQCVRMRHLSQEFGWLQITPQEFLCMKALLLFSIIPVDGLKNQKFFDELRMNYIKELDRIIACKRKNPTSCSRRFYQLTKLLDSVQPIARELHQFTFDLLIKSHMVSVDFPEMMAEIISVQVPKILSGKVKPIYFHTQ
# Procedure, shortened: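 Cell line: GeneBLAzer AR-UAS-bla GripTite (HEK293). Stimulus: R1881 added after compound. Exposure: 16 h, 37C, 5% CO2. Readout: LiveBLAzer B/G FRET fluorescence after 2 h at room temperature.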
# [8] = biological target: Androgen receptor (Homo sapiens) (UniProt P10275); assay: qHTS assay to identify small molecule agonists of the androgen receptor (AR) signaling pathway (AID 743036; active = well fitted activation curve with a large enough effect in the signal ratio in the repeat runs, with a control signal flat, not every such curve was filed as active; the % refers to the signal ratio; also: potency is read from the fitted curve at half-maximal effect)
# Procedure, shortened: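 AR-UAS-bla HEK293 cells, plated 4 h before dosing, were treated with compound for 16 h at 37C. beta-Lactamase reporter read after 2 h with LiveBLAzer B/G FRET substrate at room temperature.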
# [9] = biological target: Androgen receptor (Homo sapiens) (UniProt P10275); assay: qHTS assay to identify small molecule agonists of the androgen receptor (AR) signaling pathway using the MDA cell line (AID 743040; also: nearly all actives have a fitted effect of over 20% in size; also: potency is read from the fitted curve at half-maximal effect)
# Procedure, shortened: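 Luminescence from ONE-Glo, read after 30 min at room temperature, reflects MMTV-driven luciferase in MDA-kb2 cells (AR- and GR-responsive). Treatment lasted 16 h at 37C, 0% CO2.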
# [10] = biological target: Androgen receptor (Homo sapiens) (UniProt P10275); assay: qHTS assay to identify small molecule antagonists of the androgen receptor (AR) signaling pathway using the MDA cell line (AID 743042; also: nearly all actives have a fitted effect of over 55% in size; also: potency is read from the fitted curve at half-maximal effect)
# Procedure, shortened: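 MDA-kb2 cells (human breast carcinoma, stably carrying an MMTV-luciferase reporter responsive to AR and GR) were plated at 3,000 cells/well and preincubated 5 hr at 37C, then given compound plus R1881 agonist for 16 h. ONE-Glo luminescence was read.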
smiles,measurement,setting,value
CCCOc1ccc(S(=O)(=O)N2CCN(CC)CC2)cc1-c1nc2c(CC)n(Cc3ccccn3)nc2c(=O)[nH]1,Potency,[1],inactive
same,Potency,[2],inactive
same,Potency,[3],inactive
CC(CCO)CCc1ccccc1 (configuration not stated),Potency,[1],inactive
same,Potency,[4],inactive
same,Potency,[2],inactive
same,Potency,[3],inactive
C[Si]1(C)O[Si](C)(C)O[Si](C)(C)O1,Potency,[5],inactive
same,Potency,[6],inactive
same,Potency,[4],inactive
same,Potency,[2],inactive
same,Potency,[7],inactive
same,Potency,[8],inactive
same,Potency,[9],inactive
same,Potency,[3],inactive
same,Potency,[10],inactive
CCC(=O)Oc1ccc(/C(CC)=C(\CC)c2ccc(OC(=O)CC)cc2)cc1,Potency,[5],48.6 µM (active)
same,Potency,[6],54.5 µM (active)
same,Potency,[4],48.6 µM (active)
same,Potency,[2],inactive
O=c1[nH]c2ccc(S(=O)CCN3CCC(Cc4ccc(F)cc4)CC3)cc2o1 (configuration not stated),Potency,[5],13.7 µM (active)
same,Potency,[6],4.33 µM (active)
same,Potency,[4],6.86 µM (active)
same,Potency,[2],inactive
same,Potency,[3],inactive
CC[C@@H]([C@H](C)O)n1ncn(-c2ccc(N3CCN(c4ccc(OC[C@@H]5CO[C@@](Cn6cncn6)(c6ccc(F)cc6F)C5)cc4)CC3)cc2)c1=O,Potency,[5],1.19 µM (active)
same,Potency,[6],1.88 µM (active)
same,Potency,[4],1.68 µM (active)
same,Potency,[2],inactive
same,Potency,[3],inactive
Cc1nccn1-c1ccc(Sc2cccc(C3(C(N)=O)CCOCC3)c2)cc1,Potency,[5],0.77 µM (active)
same,Potency,[6],1.54 µM (active)
same,Potency,[4],1.37 µM (active)
same,Potency,[2],4.9 µM (active)
same,Potency,[3],15.4 µM (active)
Cc1ccc(Nc2nccc(N(C)c3ccc4c(C)n(C)nc4c3)n2)cc1S(N)(=O)=O,Potency,[5],9.44 µM (active)
same,Potency,[6],11.9 µM (active)
same,Potency,[4],10.6 µM (active)
same,Potency,[2],inactive
same,Potency,[9],inactive
same,Potency,[10],11.9 µM (active)
CCCCCCCCCCCC[N+](C)(C)CCCS(=O)(=O)[O-],Potency,[1],inactive
same,Potency,[4],27.6 µM (active)
same,Potency,[3],inactive
Nc1ccc(C(=O)OCCCOC(=O)c2ccc(N)cc2)cc1,Potency,[1],inactive
same,Potency,[2],inactive
CC(=O)Nc1ccccc1C,Potency,[5],inactive
same,Potency,[6],inactive
same,Potency,[4],inactive
same,Potency,[2],inactive
CC1C2CC(CC2C2CCCC(O)C2)C1(C)C (configuration not stated),Potency,[1],inactive
same,Potency,[6],24.3 µM (active)
same,Potency,[3],inactive
CC1=C(C=O)C(C)(C)CCC1,Potency,[5],inactive
same,Potency,[6],inactive
same,Potency,[4],inactive
same,Potency,[2],inactive
same,Potency,[3],inactive
CC(CCc1ccc2c(c1)OCO2)NN (configuration not stated),Potency,[5],inactive
same,Potency,[6],inactive
same,Potency,[4],inactive
same,Potency,[2],inactive
same,Potency,[3],inactive
O=S(=O)(c1ccccc1)c1ccc(Cl)cc1,Potency,[5],61.1 µM (active)
same,Potency,[6],61.1 µM (active)
same,Potency,[4],48.6 µM (active)
same,Potency,[2],inactive
same,Potency,[3],inactive
CC(=N\O)/C(C)=N/O,Potency,[1],inactive
same,Potency,[2],inactive
same,Potency,[3],inactive
CN1CCN(CCCN2c3ccccc3Sc3ccc(S(=O)(=O)N(C)C)cc32)CC1,Potency,[1],inactive
same,Potency,[6],inactive
same,Potency,[3],inactive
c1cnc2c(n1)CCCC2,Potency,[5],inactive
same,Potency,[6],inactive
same,Potency,[4],inactive
same,Potency,[2],inactive
same,Potency,[7],inactive
same,Potency,[8],inactive
same,Potency,[9],inactive
same,Potency,[10],inactive
CN(C)CCOC1=Cc2ccccc2Sc2ccc(Cl)cc21,Potency,[5],5.31 µM (active)
same,Potency,[6],6.68 µM (active)
same,Potency,[4],5.96 µM (active)
CO/N=C1\CN(c2nc3c(cc2F)c(=O)c(C(=O)O)cn3C2CC2)CC1CN (configuration not stated),Potency,[1],inactive
same,Potency,[6],inactive
same,Potency,[2],inactive
same,Potency,[3],inactive
COCCOC,Potency,[1],inactive
same,Potency,[2],inactive
same,Potency,[3],inactive
CCn1nc(C)c2c1C(=O)NCC(c1ccc(O)cc1)=N2,Potency,[5],61.1 µM (active)
same,Potency,[6],34.4 µM (active)
same,Potency,[2],inactive
same,Potency,[3],inactive
CC(=O)[C@H]1CC[C@H]2[C@@H]3C[C@H](C)C4=CC(=O)CC[C@]4(C)[C@H]3[C@@H](O)C[C@]12C,Potency,[5],9.02 µM (active)
same,Potency,[2],inactive
same,Potency,[7],inactive
same,Potency,[8],0.0129 µM (active)
same,Potency,[9],0.0285 µM (active)
same,Potency,[3],inactive
same,Potency,[10],inactive
CCC1(C)CC(=O)NC1=O (configuration not stated),Potency,[5],inactive
same,Potency,[4],inactive
same,Potency,[2],inactive
CCCCN(CCCC)C(=S)SSC(=S)N(CCCC)CCCC,Potency,[6],inactive
same,Potency,[4],inactive
same,Potency,[3],inactive
COc1cc2c(cc1OC)-c1cc(=Nc3c(C)cc(C)cc3C)n(C)c(=O)n1CC2,Potency,[5],2.66 µM (active)
same,Potency,[6],4.22 µM (active)
same,Potency,[4],6.68 µM (active)
same,Potency,[7],19 µM (active)
same,Potency,[9],inactive
same,Potency,[10],29.8 µM (active)
CNC(=S)NC,Potency,[5],61.1 µM (active)
same,Potency,[6],43.3 µM (active)
same,Potency,[4],61.1 µM (active)
same,Potency,[9],inactive
CC(=O)OCC(=O)[C@@]12OC(C)(C)O[C@@H]1C[C@H]1[C@@H]3C[C@H](F)C4=CC(=O)C=C[C@]4(C)[C@@]3(F)[C@@H](O)C[C@@]12C,Potency,[5],inactive
same,Potency,[6],inactive
same,Potency,[4],inactive
same,Potency,[3],inactive
O=C1NCCN1,Potency,[5],inactive
same,Potency,[4],inactive
same,Potency,[2],inactive
same,Potency,[3],inactive
